# Source: PubChem BioAssay
# Shown are actives, neighbours in structure and some others; about 5.7% of the full set was active somewhere.
# DAX1 inh-1: inhibitors of human orphan nuclear receptor DAX1 (NR0B1) | HEK293 Gal4-DAX1 luciferase reporter, luminescence | inhibition, % at 6.75 µM | hit rate 0.99% among 340,000;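 active means inhibition above the mean over all tested compounds plus 3 SD, cut at about 4.2% in these data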;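 further: inhibition shows as a rise in luminescence from relieved DAX1 repression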
# Target sequence (P51843 207-470 limits assumed): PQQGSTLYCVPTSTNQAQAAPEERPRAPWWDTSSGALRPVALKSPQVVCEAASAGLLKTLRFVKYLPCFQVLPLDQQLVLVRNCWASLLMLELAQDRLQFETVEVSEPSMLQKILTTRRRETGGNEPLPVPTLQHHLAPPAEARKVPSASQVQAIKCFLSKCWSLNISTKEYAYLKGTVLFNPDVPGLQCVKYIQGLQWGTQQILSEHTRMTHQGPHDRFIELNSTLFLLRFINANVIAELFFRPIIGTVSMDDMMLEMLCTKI
# ssDAF-12 act: S. stercoralis DAF-12 activation, primary screen; HEK293 ssDAF-12/GRIP1 lit1-tk-luc reporter, luminescence; % of 3 µM dafachronic acid response; activation, % at 6.8 µM; hit rate 1% among 370,000;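 active means activation above the mean over all tested compounds plus 3 SD, cut at about 0.9% in these data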
# hgDAF12 agonist: agonists of H. glycines DAF-12 nuclear receptor; HEK293 GAL4-hgDAF12 UAS-luciferase reporter, agonist luminescence; normalized to butyrate control; activation, % at 6.8 µM; hit rate 1.8% among 370,000; AID 687014;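 active means activation above a cutoff set at the mean of all screened compounds plus 3 SD, cut at about 10% in these data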
# DAX1 inh-2: DAX1 (NR0B1) inhibition, primary screen; inhibition, % at 6.8 µM; HEK293T StAR-luciferase reporter, SF-1/DAX-1 repression relief; hit rate 1.1% among 370,000;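 active means inhibition above the mean over all tested compounds plus 3 SD, cut at about 3.6% in these data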;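 further: higher inhibition means more luminescence from relief of DAX-1 repression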
# hcDAF12 agonist: H. contortus DAF-12 activation, primary screen; HEK293 hcDAF-12 lit1-tk-luc reporter, luminescence; 0% DMSO, 100% Δ7-dafachronic acid; activation, % at 6.8 µM; hit rate 1.4% among 370,000; AID 652067;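 active means activation above the mean of all tested compounds plus 3 SD, cut at about 5.5% in these data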
# AHR activator: activators of human aryl hydrocarbon receptor | hit rate 2.5% among 320,000 | P35869 | AHR-responsive luciferase reporter cells, luminescence | activation, % at 5 µM; in the data active means activation above about 47%
# Hits are given with their value; i = inactive; nt = not tested or not shown.
SMILES,DAX1 inh-1,ssDAF-12 act,hgDAF12 agonist,DAX1 inh-2,hcDAF12 agonist,AHR activator
COc1cccc(NC(=O)C(=O)NCCCN2CCCC2=O)c1,i,i,i,3.8,i,i
COc1cc(/C=N/n2cnnc2)ccc1OS(=O)(=O)c1ccccc1[N+](=O)[O-],i,i,i,i,i,i
COc1ccc(C)c2sc(NC(=O)C3CC3)nc12,i,i,i,i,i,74
COc1cccc(N2CCN(C(=O)Cn3c(=O)oc4ccccc43)CC2)c1,4.3,i,i,i,i,i
Cc1cccc(C)c1Nc1nnc(SC/C(O)=C(\C#N)c2nc3ccccc3[nH]2)s1,i,i,i,i,i,i
COc1ccccc1CNC(=O)c1cc(-c2ccncc2)nc2c(Cl)cccc12,i,i,i,i,6.0,i
COc1cccc(-c2nc(-c3ccccc3)[nH]c(=O)c2C#N)c1,i,i,i,i,i,79
COc1cc(/C=C/c2nc3ccccc3c(=O)[nH]2)ccc1OC(F)F,i,i,i,i,i,i
CCCCNC(=O)Nc1ccc(Br)cn1,i,i,i,i,i,51.8
O=C(Cc1cccs1)Nc1ccccc1C(=O)O,i,i,i,i,i,i
O=C(N/N=C/c1ccoc1)c1ccccc1O,i,i,i,3.7,i,i
NC1=NC(=Nc2ccccc2)c2ccccc21,i,i,i,i,i,i
Cc1cccc(C(=O)Nc2ccc(C(=O)N/N=C/c3ccco3)cc2)c1,i,i,i,i,i,i
NC(=O)C1C2CCC(C2)C1C(N)=O (configuration not stated),i,i,i,i,i,nt
COc1ccc(S(=O)(=O)N(C)C)cc1NC(=O)c1ccc2c(c1)OCCO2,i,i,i,i,i,i
O=[N+]([O-])c1ccccc1S(=O)(=O)N1CCCC(C(F)(F)F)C1 (configuration not stated),i,i,i,i,i,i
COc1ccc(OC)c(Nc2nc(NCCC(C)C)nc(N)c2[N+](=O)[O-])c1,i,i,i,i,i,i
Clc1ccc(-c2nc3cc(CN4CCCCC4)ccc3o2)cc1,i,i,10.9,i,i,nt
CS(=O)(=O)c1ccc(Cl)c(NC(=O)CSC(=S)N2CCCC2)c1,i,i,i,i,i,i
Cn1c(=O)c2c(ncn2CC(=O)Nc2nc3ccc(F)cc3s2)n(C)c1=O,i,i,i,i,6.2,i
COCCOc1ccc(C(F)(F)F)cc1NC(=O)c1ccc(F)cc1,i,i,i,i,i,54.5
CCN(CC)CCn1c(NC(=O)c2ccc(Cl)cc2)nc2ccccc21,i,1.0,i,i,5.7,i
COc1cc(NC(=S)NC(=O)c2cccs2)ccc1NC(=O)C(C)C,i,i,i,i,i,i
COc1cc(NC(=O)C2CCCCC2)c(OC)cc1NC(=O)c1ccco1,i,i,i,i,i,i
CN(C)S(=O)(=O)c1cccc(NC(=O)/C=C/c2ccccc2[N+](=O)[O-])c1,i,i,i,i,i,i
SMILES,DAX1 inh-1,ssDAF-12 act,hgDAF12 agonist,DAX1 inh-2,hcDAF12 agonist,AHR activator
O=C(O)CC1(CC(=O)O)Nc2ccccc2SC1=O,i,i,i,i,i,nt
CCc1ccc(NC(=O)CSc2nnc(Cc3cccn3C)n2-c2ccc(OC)cc2)cc1,4.7,i,i,i,i,i
COc1ccc(C2=NOC(C(=O)O)C2)cc1 (configuration not stated),i,1.8,i,i,i,i
C/C(=N/NC(=O)CCCOc1ccc(Cl)cc1Cl)c1ccc(C)o1,i,1.1,i,i,i,i
COc1ccc(-c2csc3ncnc(N4CCN(c5ccccc5OC)CC4)c23)cc1,i,i,i,i,i,i
C/C(=N\Nc1ccc(Cl)cc1)c1ccncc1,i,i,i,i,i,68
COc1ccc(N=Nc2c(C)[nH]c3ccccc23)cc1,i,i,i,i,i,i
CCCCn1c2ccc(F)cc2c2nnc(SCCN3CCCCC3)nc21,i,i,i,i,i,nt
COc1cc(C(=O)Nc2cccc3cccnc23)cc(OC)c1OC,i,i,i,i,i,i
COc1ccc2[nH]c(N=Nc3ccccc3C)c(O)c2c1,i,i,i,i,6.5,65.2
CCc1ccc2[nH]c(C(=O)Nc3ccc(C)c(F)c3)cc2c1,i,i,i,i,5.8,nt
O=S(=O)(c1cccs1)N1CN(C2CCCCC2)c2nc3ccccc3nc21,i,i,i,i,i,i
COc1cccc(C(C(=O)NC2CCCCC2)N(C(=O)c2ccccn2)c2cccnc2)c1 (configuration not stated),i,i,i,i,i,i
Cc1nc2c3cnn(-c4ccccc4)c3ncn2n1,i,i,i,i,i,69
Cc1ccc(CN(C)C[C@@H]2OCc3cnnn3CCCC(=O)N([C@H](C)CO)C[C@H]2C)cc1,i,i,i,i,i,nt
CCO[C@H]1OC(C(=O)NC2CC2)=C[C@@H](C2CCCCC2)[C@@H]1CCCO,i,i,i,i,i,i
CC(C)(C)c1ccc(NNC(=O)C2CCC2)cc1,i,i,i,i,i,73
CCn1c(SCc2c(Cl)cccc2Cl)nc2nc3c(cc2c1=O)CCCC3,i,i,i,i,i,i
COc1cc(C2C(C(C)=O)=C(O)C(=O)N2CCc2c[nH]c3ccccc23)ccc1O (configuration not stated),i,i,i,i,i,i
CCCc1nc2c(C)cc(C)cc2c(N)c1CC,i,i,i,i,i,47.2
FC(F)(F)c1cccc(-n2cc(-c3ccccc3)[nH]c2=S)c1,i,i,i,i,i,61
Oc1ccc(C=Nc2ccccc2-c2nc3ccccc3[nH]2)c(O)c1,i,i,i,i,i,95
CCOC(=O)Cc1csc(/N=C/c2c(O)n(-c3ccc(C)cc3C)c(=O)c3ccccc23)n1,i,i,i,i,i,i
COc1cc(NC(=O)c2ccco2)c(C(=O)OCC(=O)Nc2ncc(Cl)cc2Cl)cc1OC,i,i,i,i,i,i
COc1ccc(C(=O)COC(=O)c2ccccc2O)c(OC)c1,i,i,11.6,3.9,i,i
SMILES,DAX1 inh-1,ssDAF-12 act,hgDAF12 agonist,DAX1 inh-2,hcDAF12 agonist,AHR activator
CCCc1cc(=O)[nH]c(SCC(=O)c2c(C)[nH]c3ccccc23)n1,i,i,i,i,i,59.6
Cc1c(C(=O)Nc2ccc(F)cc2)c2ccccn2c1CCc1ccncc1,i,i,i,i,i,90
O=C(Nc1cccc(-c2csc(-c3ccccc3)n2)c1)c1cccs1,i,i,i,i,i,i
Brc1ccc(-c2noc(CCc3ccccc3)n2)cc1,4.7,i,i,i,i,i
O=C(Nc1cc(S(=O)(=O)Nc2ccc(Cl)cc2)ccc1N1CCCCC1)c1ccc(F)cc1,i,i,i,i,i,i
Cc1cc2cc(C)c(NCCNC(=O)c3ccccc3)nc2cc1C,i,i,i,i,i,63.3
CCOC(=O)C1=C(COC(=O)c2cccc(N(C)C)c2)NC(=O)NC1C (configuration not stated),i,i,i,4.2,i,i
CCSC1=N/C(=C\C=C2/Oc3ccccc3N2CC)C(=O)S1,i,i,i,i,i,75
